# According to ChEMBL document CHEMBL3988442, “University of Dundee, Small-Polar-MMV Screening Library” (2021):
# Target: T1, Aspartate--tRNA(Asp/Asn) ligase (Mycobacterium tuberculosis (strain ATCC 25618 / H37Rv)) (UniProt P9WFW3)
# T1 sequence (whole entry): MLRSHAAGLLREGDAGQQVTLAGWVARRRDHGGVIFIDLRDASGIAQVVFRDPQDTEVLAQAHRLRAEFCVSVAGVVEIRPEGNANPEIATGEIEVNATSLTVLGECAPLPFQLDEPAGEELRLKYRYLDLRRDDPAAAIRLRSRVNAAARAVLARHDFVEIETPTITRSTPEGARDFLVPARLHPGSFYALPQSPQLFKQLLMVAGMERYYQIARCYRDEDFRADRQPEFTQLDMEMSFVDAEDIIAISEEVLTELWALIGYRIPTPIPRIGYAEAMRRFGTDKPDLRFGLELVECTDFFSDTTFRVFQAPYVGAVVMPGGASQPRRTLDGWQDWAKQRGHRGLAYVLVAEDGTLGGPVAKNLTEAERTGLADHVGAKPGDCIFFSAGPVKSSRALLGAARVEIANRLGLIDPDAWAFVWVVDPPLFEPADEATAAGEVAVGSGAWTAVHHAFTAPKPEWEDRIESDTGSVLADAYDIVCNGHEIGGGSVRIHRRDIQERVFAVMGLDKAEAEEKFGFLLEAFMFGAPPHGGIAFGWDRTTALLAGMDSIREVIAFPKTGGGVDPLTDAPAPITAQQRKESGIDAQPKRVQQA
# Assay: Assay for Asp RNA synthetase-1 from Mycobacterium tuberculosis
# Assay type: functional
# Design: scale not given: in the data most compounds retested in dose-response had high values
# Details: 30 µM
row,SMILES,Percent Effect [%]
1,c1ccc(CCN2CCN(c3ccc4nncn4n3)CC2)nc1,1.58
2,Cc1ccc(N2CCCC(NCC(=O)NCC3CC3)C2)nn1 (stereo not given),-5.2
3,CCc1cnc(CN(C)C2CCN(CCS(C)(=O)=O)C2)o1 (stereo not given),0.585
4,CCn1cc(CN2CCc3nc(N4CCOCC4)nc(O)c3CC2)cn1,-1.83
5,NC(=O)NC(=O)CCN1CCCN(c2nccs2)CC1,1.54
6,CC1CCN(C(=O)c2ccn(COc3ccc(F)cc3)n2)CC1,9.51
7,COCC(=O)N1CCC(c2nccnc2Oc2cccnc2C)CC1,3.02
8,Cc1cnc(CN(C)C2CCN(CCc3cnn(C)c3)C2)o1 (stereo not given),-2.22
9,Cc1noc(C)c1CN1CCN(Cc2nccn2C)C(C)C1 (stereo not given),-3.74
10,COCCN(Cc1ccoc1)C(=O)c1cccnc1SC,1.65
11,COCc1c(C(=O)NC2CCCC2)nnn1-c1ccc(C)cc1,-4.96
12,O=C(NCCC1=CCCCC1)C1CCN(c2ccc3nncn3n2)CC1,-1.42
13,COCCN1CCc2cc(C(=O)NCC3CC3)c(NC(C)C)nc2CC1,7.66
14,CN1CCC(c2cccc(Cc3ccc(F)cc3)n2)CC1,-0.194
15,O=C(c1cnccn1)N1CCN(Cc2csc(-c3ccccc3)n2)CC1,1.34
16,CC(C)c1nc(C2CCCN2C(=O)c2ccc(N(C)C)nn2)no1 (stereo not given),5.45
17,NC(=O)c1ccc(N2CCCCC2)c(NC(=O)c2cc(Br)ccc2F)c1,11
18,CN(C)C(=O)[C@@H]1CCO[C@@H]2CCN(Cc3ccccc3)C[C@@H]21,2.24
19,Cc1nc(N2CCN(C(=O)c3ccc(O)cc3)CC2)c2cnn(C)c2n1,-1.05
20,COCC1CN(C(=O)COc2ccccc2)Cc2cn(C)nc21 (stereo not given),1.18
